# Inconclusive results are not listed. Where a call stands in place of a potency, no number is given. The source made the active and inactive calls. Calls come from the whole dose curve; as a rule, active = well fitted cell-killing curve with a large enough effect; inconclusive = small, poorly fitted or top-dose-only effect; inactive = flat fitted curve, though single readings scatter.
# Experiment: DAPI mCherry counterscreen qHTS for Zika virus inhibitors; note: nearly all actives have a fitted effect of over 55% in size
# Details: Vero cells, DAPI nuclear count cytotoxicity, imaging 48-72 h, infected with Zika reporter virus, MOI 1; series mostly up to 32.6 µM
# Description: Assay Submitters (PI): Avindra Nath, Ph.D., National Institute of Neurological Disorders and Stroke (NINDS), Bethesda, MD Radhakrishnan Padmanabhan, Ph.D., Georgetown University (GU), Washington D.C. Zika Virus causes congenital defects, including microcephaly and is associated with Guillain-Barre syndrome, eningoencephalitis and myelitis in infected adult. […] Using a target-based approach, we hope to establish a screening paradigm to uncover novel, cell-active NS2B-NS3 protease (Zika Virus) specific inhibitors from NCATS' collection of small molecules using qHTS. […] Four assay panel was created to identify potential Zika Virus inhibitors. Namely, (1) GU unlinked NS2B-NS3 AMC tagged protease qHTS, (2) GU unlinked NS2B-NS3 Rhodamine tagged protease qHTS, (3) NINDS linked NS2B-NS3 AMC tagged protease qHTS, (4) NINDS linked NS2B-NS3 Rhodamine tagged protease qHTS. Active compounds were re-acquired and re-screened to confirm inhibition. Inhibitors were further screened against various confirmatory and counterscreens in dose response format. […] A DAPI (mCherry counterscreen) which determine Vero cell cytotoxicity was used to exclude false positive compounds. […] Early Translation Branch (ETB) National Center for Advancing Translational Sciences (NCATS), Rockville, MD National Institute of Health (NIH), Bethesda, Maryland
# 384 well ZIKV-mCherry & mCherry DAPI counterscreen: We have developed a new orthogonal imaging assay in 384-well plate format, which uses recombinant virus ZIKV-mCherry in Vero cells. Briefly, 30 microL of Vero cells derived from a green monkey cell line, were dispensed by Multidrop Dispenser into a clear solid bottom black 384 well plate (ultracarrier, Perkin Elmer LifeSciences) at a concentration of 5,000 cells per well. The plate was incubated overnight in a CO2 incubator at 37 degrees C. Compounds were delivered as a 126 nL DMSO solution by Kalypsys pintool transfer. Following compound transfer, 10 microL of ZIKV-mCherry was added at an MOI of 1 and incubated in a CO2 incubator for 48-72 hrs at 37 degrees C. After sufficient incubation of infected cells in test plates, 8 microL of 32% PFA was dispensed into assay plates to fix cells and incubated for 20 min at room temperature. Plates were washed 3 times with PBS using BioTek EL406 microplate washer/dispenser. After washing, 30 microL of PBS with 0.01% TX-100 containing Hoechst dye was dispensed into the each well of the plates for nuclear staining. 384-well plates were imaged on an automated, widefield high content imager (INCell 2200, GE Healthcare) using a 10x/0.45 NA lens and standard DAPI (nuclear stain) and mCherry (cy5) excitation and emission filters. The TIFFs were quantitated using the canned Multi Target Analysis protocol (GE Investigator Workstation software v3.7.2). Briefly, nuclei from the DAPI channel were identified using top hat segmentation and a sensitivity setting of 96 and minimum size area of 35 microm2. A recombinant Zika viral infection was monitored in the Cy5 channel (cells) using a 2 microm collar dilation from the nuclear bitmap. mCherry objects with an average nuclear RFU intensity above 450 (3 stdev above mean negative control wells) were considered "mcherry positive" and data was analyzed by percent infection rate.
# Potency is the fitted concentration of half-maximal effect.
row,Structure (SMILES),Potency
1,O=c1c(O)c(-c2ccc(O)c(O)c2)oc2cc(O)cc(O)c12,inactive
2,Cc1cc(-c2ccc(N=Nc3c(S(=O)(=O)O)cc4cc(S(=O)(=O)O)cc(N)c4c3O)c(C)c2)ccc1N=Nc1c(S(=O)(=O)O)cc2cc(S(=O)(=O)O)cc(N)c2c1O,inactive
3,O=C(Nc1ccc(C(=O)OCc2cc(=O)n3c4c(sc3n2)CCCC4)cc1)c1ccc(F)cc1,inactive
4,Oc1c(Cl)cc(Cl)c(Cl)c1Cc1c(O)c(Cl)cc(Cl)c1Cl,31.6 µM (active)
5,Cc1oc2c(cc(NS(=O)(=O)c3ccc(Cl)cc3)c3ccccc32)c1C(=O)OCc1ccccc1,inactive
6,CNC(=O)c1cc(Oc2ccc(NC(=O)Nc3ccc(Cl)c(C(F)(F)F)c3)cc2)ccn1,4.47 µM (active)
7,Nc1ncnc2c([C@@H]3N[C@H](CO)[C@@H](O)[C@H]3O)c[nH]c12,inactive
8,O=C(Nc1ccc(-c2ccc(Cl)c(Cl)c2)cc1)C1=C(O)c2ccccc2S(=O)(=O)N1,8.91 µM (active)
9,COc1c2occc2cc2ccc(=O)oc12,inactive
10,CCN(Cc1cccc(S(=O)(=O)O)c1)c1ccc(C(=C2C=CC(=[N+](CC)Cc3cccc(S(=O)(=O)O)c3)C=C2)c2ccccc2S(=O)(=O)[O-])cc1,inactive
11,Cc1nn2c(=O)cc(COC(=O)c3ccc(NC(=O)c4ccc(C(C)(C)C)cc4)cc3)nc2s1,28.2 µM (active)
12,Nc1c(N=Nc2ccc([N+](=O)[O-])cc2)c(S(=O)(=O)O)cc2cc(S(=O)(=O)O)c(/C=C/c3ccccc3)c(O)c12,inactive
13,O=C(O)c1cc(-n2c(/C=C\c3ccc(F)cc3)nc3ccccc3c2=O)ccc1Cl,inactive
14,Cc1cc(S(=O)(=O)Nc2ccc(C(=O)O)cc2)c(C)c(S(=O)(=O)c2ccc(Cl)cc2)c1,inactive
15,Cc1nc(N=Nc2cc(S(=O)(=O)O)c3cc([N+](=O)[O-])cc(S(=O)(=O)O)c3c2)c(COP(=O)(O)O)c(C=O)c1O,inactive
16,O=C(O)c1cnn(-c2nc3cc(OC(F)(F)F)c(Cl)cc3[nH]2)c1,inactive
17,O=S(=O)(Nc1ccc(O)c(Sc2nc3ccccc3s2)c1)c1cc(Cl)ccc1Cl,35.5 µM (active)
18,COc1cc(C(=O)NS(=O)(=O)c2ccccc2C)ccc1Cc1cn(C)c2ccc(NC(=O)OC3CCCC3)cc12,35.5 µM (active)
19,CC(C)=CCOc1ccc(/C=C/C(=O)c2ccc(OCC=C(C)C)cc2OCC(=O)O)cc1,25.1 µM (active)
20,N#CC1C(=O)Nc2scc(-c3ccc(-c4ccccc4O)cc3)c2C1=O (stereo not given),8.91 µM (active)

row,Structure (SMILES),Potency
1,O=S(=O)(O)c1cc(O)c2c(N=Nc3ccc(Nc4ccccc4)c4c(S(=O)(=O)O)cccc34)cc(S(=O)(=O)O)cc2c1,inactive
2,O=c1c(O)c(-c2ccc(O)cc2O)oc2cc(O)cc(O)c12,inactive
3,Cc1ccc(-c2nnc(Nc3ccc(S(N)(=O)=O)cc3)c3ccccc23)cc1S(=O)(=O)N1CCOCC1,inactive
4,O=C(O)c1cc(-c2ccc(C(F)(F)F)cc2)nc2n[nH]c(-c3ccccc3)c12,inactive
5,O=S(=O)(Nc1ccc(Cl)cc1)c1ccc(NS(=O)(=O)c2ccc3c(c2)OCCO3)cc1,31.6 µM (active)
6,CCOC(=O)c1ccc(Nc2nc3ccccc3nc2NS(=O)(=O)c2ccc(Cl)cc2)cc1,7.94 µM (active)
7,CC(C)(Sc1ccc(CCN(CCCCC2CCCCC2)C(=O)NC2CCCCC2)cc1)C(=O)O,14.1 µM (active)
8,CC(C)(C)Sc1c(CC(C)(C)C(=O)O)n(Cc2ccc(Cl)cc2)c2ccc(OCc3ccc4ccccc4n3)cc12,35.5 µM (active)
9,CCOc1nc2cccc(C(=O)OC(C)OC(=O)OC3CCCCC3)c2n1Cc1ccc(-c2ccccc2-c2nn[nH]n2)cc1 (stereo not given),15.8 µM (active)
10,O=C(O)c1ccc(CCCc2ccc(OCCc3ccc(F)cc3)cc2)o1,31.6 µM (active)
11,COc1ccc(-c2cc(=O)c3c(O)cc(O)c(-c4cc(-c5cc(=O)c6c(O)cc(O)cc6o5)ccc4OC)c3o2)cc1,12.6 µM (active)
12,N#Cc1c(O)c2c(-c3ccc(-c4ccccc4O)cc3)csc2[nH]c1=O,inactive
13,O=C(Nc1ccc(S(=O)(=O)N2CCOCC2)cc1)c1cc(Cl)ccc1NS(=O)(=O)c1ccc(Cl)s1,15.8 µM (active)
14,COc1ccc2c(c1)Oc1nc(-c3ccc(C)s3)nc(SCC(=O)Nc3cccc(C(=O)O)c3)c1C2,inactive
15,O=C(Nc1ccc(S(=O)(=O)Nc2nccs2)cc1)C(c1ccccc1)c1ccccc1,inactive
16,CCS(=O)(=O)c1cccc(C(=O)Nc2ccc(-c3nc4ccccc4s3)c(O)c2)c1,14.1 µM (active)
17,Cc1ccc(C(=O)Nc2ccc(S(=O)(=O)O)c3cc(S(=O)(=O)O)cc(S(=O)(=O)O)c23)cc1NC(=O)c1cccc(NC(=O)Nc2cccc(C(=O)Nc3cc(C(=O)Nc4ccc(S(=O)(=O)O)c5cc(S(=O)(=O)O)cc(S(=O)(=O)O)c45)ccc3C)c2)c1,inactive
18,CN(C)[C@@H]1C(=O)C(C(N)=O)=C(O)[C@@]2(O)C(=O)C3=C(O)c4c(O)cccc4C[C@H]3C[C@@H]12,inactive
19,C[C@H](NC(=O)C(=O)Nc1ccccc1C(C)(C)C)C(=O)N[C@@H](CC(=O)O)C(=O)COc1c(F)c(F)cc(F)c1F,inactive
20,O=C(O)c1cc(N(Cc2ccc(C3CCCCC3)cc2)C(=O)c2ccc(Oc3ccccc3)cc2)ccc1O,35.5 µM (active)

# Source: PubChem BioAssay AID1347156 (National Center for Advancing Translational Sciences (NCATS), 2019)
